Source: PubChem BioAssay (NCI)
Where “and” joins values, the source holds several entries; their conditions need not be identical. Identical values can stand only once. This is part of a sample that, as a whole, favours compounds with a hit. Of some 83,000 tested, about 20% had one in any assay.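 48-hour exposure, single concentration, 96-well plates; percent growth endpoint where 0 means no net growth. Active: below 10.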 Calls of active or inactive are those of the source.

Each compound was assayed on HL-60(TB) leukemia (assay: NCI-60 one-dose screen, 48 h (100 = growth as untreated, 0 = no growth, -100 = all killed)). Settings: 10 µM unless noted.
`COc1cc(/C=N/n2cnc3oc(-c4ccccc4)cc3c2=N)cc(CN2CCN(C)CC2)c1O` was tested, and the growth was 110% (inactive).
With `O=C(Nc1cccc(C(F)(F)F)c1)c1cc(-c2ccc(F)cc2F)ccc1O` the growth was -40.7% (active).
`CC(C)(C)c1ccc(-c2nnc(-c3nc4ccccc4nc3Cl)o2)cc1` was tested, and the growth was 13.6% (inactive).
`N#Cc1nc(-c2ccccc2)oc1N1CCC(C2(C(F)(F)F)N=N2)CC1` was tested, and the growth was 95.4% (inactive).
`CN1CCN(Cc2ccc(NC(=O)c3cncc(C#Cc4cnc5ccc(OC6CCOCC6)nn45)c3)cc2C(F)(F)F)CC1` was tested, and the growth was -43.8% (active).
`Nc1c(C(=O)c2ccc(Br)cc2)oc2nc(-c3cnccn3)cc(-c3cccs3)c12` was tested, and the growth was 100% (inactive).
`COc1cc2nc(-c3ccc(C)cc3)cc(OCCCNCC3CCCO3)c2cc1OC` (stereo not given) was tested, and the growth was 48.6% (inactive).
With `CC(=O)Nc1ccc(NC(=O)Nc2cccc(-c3nc(-c4ccc(NC(=O)c5cccs5)cc4Cl)no3)c2)cc1C(F)(F)F` the growth was 5.88% (active).
In the case of `O=C(/C=C/c1cccc(C(F)(F)F)c1)Nc1cccc(C(F)(F)F)c1`, the growth was 38.3% (inactive).
`O=S(=O)(NCCCNc1nccc(-c2[nH]c(-c3ccccc3)nc2-c2ccc(F)c(O)c2)n1)c1cccc(F)c1` was tested, and the growth was 95.7% (inactive).
`COc1cc(-c2nc(-c3ccccc3)[nH]c2-c2ccnc(NCCCNS(=O)(=O)c3ccc(C(F)(F)F)cc3)n2)ccc1Cl` was tested, and the growth was 13.9% (inactive) and 37.8% (inactive).
With `Oc1ccc(CSc2nnc(-c3ccc(Cl)cc3)n2-c2ccccc2)c2cccnc12` the growth was 23.6% (inactive).
For `C#Cc1ccc(NC(=O)c2ccc(/C=C/C(=O)c3nccn3C)cc2)c(F)c1`, the growth was 7.29% (active).
For `IP(CCCSc1n(Cc2ccc3ccccc3c2)c(-c2ccccc2)c(-c2ccccc2)[n+]1Cc1ccc2ccccc2c1)(c1ccccc1)(c1ccccc1)c1ccccc1`, the growth was -29.1% (active).
`O=C(N/N=C\c1ccc(F)cc1)c1ccc2nc(-c3ccc(Br)cc3)[nH]c2c1` was tested, and the growth was 78.8% (inactive).
With `CC1=C(C)C(=O)C(Nc2ccccc2)=C(Cl)C1=O` the growth was 45.6% (inactive).
In the case of `CCCCCCCCCC[C@@H](C)[C@@H]1CC(=O)N[C@H]([C@@H](C)O)C(=O)N[C@@H](C)C(=O)N[C@H](C)C(=O)N[C@@H](CCC(N)=O)C(=O)N[C@H](Cc2ccc(O)cc2)C(=O)N[C@@H](C(C)CC)C(=O)O1` (stereo not given in full), the growth was 65% (inactive).
`Clc1ccc2c(NCCCn3ccnc3)c3oc4ccccc4c3nc2c1` was tested, and the growth was 40.4% (inactive).
For `Brc1cccc(/C=N/Nc2nc(N/N=C/c3cccc(Br)c3)nc(N3CCOCC3)n2)c1`, the growth was -10.2% (active).
With `CC/C(=C/c1c(O)cccc1OC)c1ccc2c(OC)cccc2[o+]1` the growth was 106% (inactive).
In the case of `O=C(CCCCCCNC(=O)C(O)(O)C(F)(F)F)Nc1nc2ccccc2s1`, the growth was 11.3% (inactive).
`O=C(CCl)Nc1ccc(NC(=O)c2cc(Cl)ccc2O)c(Cl)c1` was tested, and the growth was 49.3% (inactive).
For `Oc1c(Cl)cc(Cl)c2ccc(CN3CCCCC3)nc12`, the growth was 32.9% (inactive).
`CCN1C(=S)N(CC)C2C1N=C(SC)N2/N=C/C=C/c1ccccc1[N+](=O)[O-]` (stereo not given) was tested, and the growth was 84.3% (inactive).
For `CCc1ccc(NC(=O)N[C@@H](Cc2cccc(F)c2)C(=O)N[C@@H]2C(=O)N3CCC[C@H]3C(=O)N3CCCC[C@H]3C(=O)N[C@@H](CO)C(=O)N3C[C@H](C)C[C@H]3C(=O)O[C@H]2C)c(F)c1`, the growth was 13.3% (inactive).
`C#CCN(C)CCCOc1ccc(NCc2ccc(/C=C/C(=O)NO)cc2)cc1Cl` was tested, and the growth was 6.07% (active).
`CS(=O)(=O)Nc1cc(-c2ccc3ncc(C#N)c(NCc4ccccc4O)c3c2)cnc1Cl` was tested, and the growth was 12.4% (inactive).
`O=C(NNc1nc2cc(F)ccc2n2cccc12)c1ccncn1` was tested, and the growth was -4.33% (active).
For `COc1ccc(NC2=CC(=O)C(C)=C(C)C2=O)cc1`, the growth was 80.2% (inactive).
`N#Cc1nc(-c2ccccc2)oc1S(=O)(=O)N1CCN(CCc2ccccn2)CC1` was tested, and the growth was 5.71% (active).
In the case of `O=C(NNc1nc2cc(F)c(F)cc2n2cccc12)c1ncccn1`, the growth was 2.19% (active).
In the case of `O=C1Nc2ccccc2/C1=C/c1ccc(CO)n1-c1ccc(Cl)cc1`, the growth was 15.8% (inactive).
With `CCN1C(=O)N(CC)C2SC(N/N=C/c3ccccc3F)=NC21` (stereo not given) the growth was 0.098% (active).
`CC(C)(C)OC(=O)N1C(=O)c2c(c3c4ccccc4[nH]c3c3ccc4ccccc4c23)C1=O` was tested, and the growth was 39.6% (inactive).
In the case of `CN1CC[C@@H]2[C@@]3(C)CC[C@H](O)C(C)(C)[C@@H]3CC[C@@]2(C)[C@]2(C)CC[C@@]3(CO)CCC(C)(C)C[C@@H]3C12` (stereo not given in full), the growth was 79.6% (inactive).
For `C[C@@H](Nc1c(C#N)cnc2ccc(-c3cnc(Cl)c(NS(C)(=O)=O)c3)cc12)c1ccccc1`, the growth was -28.4% (active).
In the case of `CCCn1cnc2c(c1=N)C(c1ccc(Cl)cc1)c1sc3c(C)cccc3c1O2` (stereo not given), the growth was -20% (active).
In the case of `COc1ccc(/C=C/C(=O)c2nnn(-c3ccc(C(=O)O)cc3)c2C)cc1OC`, the growth was 83.2% (inactive).
`Cn1cc(-c2cc(N)n3nc(-c4cn(C)c5ccccc45)cc3n2)c2ccccc21` was tested, and the growth was 11.6% (inactive).
With `C=CCSC1=NC2C(N(CC)C(=O)N2CC)N1/N=C/C=C/c1ccccc1OC` (stereo not given) the growth was 45.6% (inactive).
